Source: the supplement of paper PMC7411054

Legend:
Conditions in all cases: treatment time: 24 h
A549-ACTB-RAB5A [1] = test: phenotypically active (imaging signature differs from DMSO and reproducible) at any of 0.3-9 uM (binary (1 = active, 0 = inactive)); higher = active
Procedure, shortened: (§1)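 The reporter lines, fifteen in total and built by gene editing in A549, HepG2 and WPMY1 cells, used BFP for segmentation alongside GFP and RFP/FusionRed markers. Each was treated at 0.3, 1, 3 or 9 µM for 24 h in four wells and then imaged live, with live-cell features normalised to solvent control wells. Deviation meant ≥3 of 4 wells beyond the 95th percentile of control Euclidean distances; reproducibility meant a median replicate Pearson correlation above the 95th percentile of non-replicates. Only conditions meeting both were scored as phenotypically active.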

A549-CANX-COX4 [2] = test: as above
Procedure, shortened: as §1

A549-GM130-SQSTM1 [3] = test: as above
Procedure, shortened: as §1

A549-TP53BP1-CLTA = test: as above
Procedure, shortened: as §1

A549-TUBA1B-RELA = test: as above
Procedure, shortened: as §1

HepG2-ACTB-RAB5A = test: as above
Procedure, shortened: as §1

HepG2-CANX-COX4 = test: as above
Procedure, shortened: as §1

HepG2-GM130-SQSTM1 [4] = test: as above
Procedure, shortened: as §1

HepG2-TP53BP1-CLTA = test: as above
Procedure, shortened: as §1

HepG2-TUBA1B-RELA = test: as above
Procedure, shortened: as §1

WPMY1-ACTB-RAB5A = test: as above
Procedure, shortened: as §1

WPMY1-CANX-COX4 = test: as above
Procedure, shortened: as §1

WPMY1-GM130-SQSTM1 [5] = test: as above
Procedure, shortened: as §1

WPMY1-TP53BP1-CLTA = test: as above
Procedure, shortened: as §1

WPMY1-TUBA1B-RELA = test: as above
Procedure, shortened: as §1

A549-ACTB-RAB5A [6] = test: lowest phenotypically active concentration; higher = less potent
Procedure, shortened: as §1

A549-CANX-COX4 [7] = test: as above
Procedure, shortened: as §1

A549-GM130-SQSTM1 [8] = test: as above
Procedure, shortened: as §1

HepG2-GM130-SQSTM1 [9] = test: as above
Procedure, shortened: as §1

WPMY1-GM130-SQSTM1 [10] = test: as above
Procedure, shortened: as §1

Structure (SMILES)	phenotypically active (A549-ACTB-RAB5A [1])	phenotypically active (A549-CANX-COX4 [2])	phenotypically active (A549-GM130-SQSTM1 [3])	phenotypically active (A549-TP53BP1-CLTA)	phenotypically active (A549-TUBA1B-RELA)	phenotypically active (HepG2-ACTB-RAB5A)	phenotypically active (HepG2-CANX-COX4)	phenotypically active (HepG2-GM130-SQSTM1 [4])	phenotypically active (HepG2-TP53BP1-CLTA)	phenotypically active (HepG2-TUBA1B-RELA)	phenotypically active (WPMY1-ACTB-RAB5A)	phenotypically active (WPMY1-CANX-COX4)	phenotypically active (WPMY1-GM130-SQSTM1 [5])	phenotypically active (WPMY1-TP53BP1-CLTA)	phenotypically active (WPMY1-TUBA1B-RELA)	lowest phenotypically active concentration (A549-ACTB-RAB5A [6]) [µM]	lowest phenotypically active concentration (A549-CANX-COX4 [7]) [µM]	lowest phenotypically active concentration (A549-GM130-SQSTM1 [8]) [µM]	lowest phenotypically active concentration (HepG2-GM130-SQSTM1 [9]) [µM]	lowest phenotypically active concentration (WPMY1-GM130-SQSTM1 [10]) [µM]
Cc1nnc2n1-c1ccc(Cl)cc1C(c1ccccc1)=NC2 [alprazolam]	0 (inactive)	0 (inactive)	0 (inactive)	0 (inactive)	0 (inactive)	0 (inactive)	0 (inactive)	0 (inactive)	0 (inactive)	0 (inactive)	0 (inactive)	0 (inactive)	0 (inactive)	0 (inactive)	0 (inactive)					
Cc1cc2c(C(C)C)c(O)c(O)c(C=O)c2c(O)c1-c1c(C)cc2c(C(C)C)c(O)c(O)c(C=O)c2c1O [gossypol]	1 (active)	1 (active)	1 (active)	1 (active)	1 (active)	1 (active)	1 (active)	1 (active)	1 (active)	1 (active)	1 (active)	1 (active)	1 (active)	1 (active)	1 (active)	3	9	3	9	9
N#CC(O[C@@H]1O[C@H](CO[C@@H]2O[C@H](CO)[C@@H](O)[C@H](O)[C@H]2O)[C@@H](O)[C@H](O)[C@H]1O)c1ccccc1 (stereo partly drawn) [Amygdalin]	0 (inactive)	0 (inactive)	0 (inactive)	0 (inactive)	0 (inactive)	0 (inactive)	0 (inactive)	0 (inactive)	0 (inactive)	0 (inactive)	0 (inactive)	0 (inactive)	0 (inactive)	0 (inactive)	0 (inactive)					
C/C=C(/C)C(=O)O[C@H]1CC[C@@]2(C)[C@@H]3CC[C@H]4[C@]5(O)C[C@H](O)[C@@]6(O)[C@@H](CN7C[C@@H](C)CC[C@H]7[C@@]6(C)O)[C@]5(O)C[C@@]42O[C@]13O [Veratrine]	0 (inactive)	0 (inactive)	0 (inactive)	0 (inactive)	0 (inactive)	0 (inactive)	0 (inactive)	0 (inactive)	0 (inactive)	1 (active)	0 (inactive)	0 (inactive)	0 (inactive)	0 (inactive)	0 (inactive)					
CN1C(=O)CN=C(c2ccccc2)c2cc(Cl)ccc21 [diazepam]	0 (inactive)	0 (inactive)	0 (inactive)	0 (inactive)	0 (inactive)	1 (active)	0 (inactive)	0 (inactive)	0 (inactive)	0 (inactive)	0 (inactive)	0 (inactive)	0 (inactive)	0 (inactive)	0 (inactive)					
CCC(=O)C(CC(C)N(C)C)(c1ccccc1)c1ccccc1 (stereo not drawn) [methadone]	0 (inactive)	0 (inactive)	0 (inactive)		0 (inactive)	0 (inactive)	0 (inactive)	0 (inactive)		0 (inactive)	0 (inactive)	0 (inactive)	0 (inactive)		0 (inactive)					
CC(C)c1cccc(C(C)C)c1O [propofol]	0 (inactive)	0 (inactive)	0 (inactive)	0 (inactive)	0 (inactive)	0 (inactive)	0 (inactive)	0 (inactive)	0 (inactive)	0 (inactive)	0 (inactive)	0 (inactive)	1 (active)	0 (inactive)	0 (inactive)					3
